Test results published in PubChem BioAssay AID588849 (Broad Institute, 2011).
Entries with a potency or affinity are not part of this list. Calls of active or inactive are those of the source. How the calls were made is not given here.

Target: CAAX prenyl protease 2 (Homo sapiens) (UniProt Q9Y256)
Assay: inhibition of Ras-converting CAAX protease Rce1 – biochemical, yeast membranes, quenched-peptide fluorescence, cherry-pick, dose response (AID 588849)

Sequence of CAAX prenyl protease 2 (Homo sapiens) (Q9Y256 whole entry, looked up): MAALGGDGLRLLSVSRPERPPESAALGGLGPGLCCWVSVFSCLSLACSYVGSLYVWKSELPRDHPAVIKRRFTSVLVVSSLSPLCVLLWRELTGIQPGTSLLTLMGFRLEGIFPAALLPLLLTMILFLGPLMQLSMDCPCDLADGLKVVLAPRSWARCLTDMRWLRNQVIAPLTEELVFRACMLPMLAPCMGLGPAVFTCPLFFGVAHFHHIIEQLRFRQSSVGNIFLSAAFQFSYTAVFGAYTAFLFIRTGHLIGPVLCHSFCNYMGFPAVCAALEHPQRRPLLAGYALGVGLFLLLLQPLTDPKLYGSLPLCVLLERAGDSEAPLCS

SMILES | outcome
Cc1nc(SC(C(=O)c2ccccc2)c2ccccc2)nc2ccccc12 (centres undefined) | inactive
O=S(=O)(CC(CN1CCOCC1)N1CCOCC1)c1ccccc1 (centres undefined) | inactive
O=C(C1CCC(=O)N(C2CC2)C1)N1CCN(c2ccccc2Cl)CC1 (centres undefined) | inactive
FC(F)(F)c1cc(Oc2ccccc2)ncc1-c1nnc(-c2ccccc2Cl)o1 | inactive
O=C(CN1CCC(NC(=O)c2ccc(Br)cc2)CC1)NCc1cccs1 | inactive
CCn1c(C)nc2c(=O)oc3ccccc3c21 | inactive
Cc1ccc(N=Cc2c(O)n(C)c(=O)n(C)c2=O)nc1 | inactive
CCOc1ccc(N(Cc2ccc(OC)cc2)C(=O)c2ccco2)cc1 | inactive
Cc1ccc2nc(N(CCN(C)C)C(=O)c3ccc4ccccc4c3)sc2c1 | inactive
Cc1cc(OCC(=O)N2CCC(C(=O)O)CC2)c2c(C)cc(=O)oc2c1 | inactive
CCC(C)Sc1cc(-c2nc3ccccn3c2NC2CCCCC2)ccc1OC (centres undefined) | inactive
C/C(=N\NC(=O)c1ccc(Br)cc1)c1cccc(NC(=O)c2cccnc2)c1 | inactive
CCOC(=O)C1CCCN(C(=O)CCn2nnnc2CN2CCOCC2)C1 (centres undefined) | inactive
O=C(c1cnc2n(c1=O)CCS2)N1CCN(C(c2ccccc2)c2ccc(Cl)cc2)CC1 (centres undefined) | inactive
